# Measurements taken from the antibiotic and cytotoxicity screens of Wong et al. (2023).
# The whole screen tested about 39,000 compounds, of which about 3,300 (8.5%) were called active. Shown is part of a subset that was picked to be rich in actives.
# System: HepG2
# Test: cytotoxicity call (relative viability < 0.9)
# Conditions: 10 µM
row,Compound,cytotoxicity call
1,O=C1CNC[C@@H]2c3cccc(F)c3CCN12,inactive
2,CC(=O)O[C@H]1C(=O)[C@]2(C)[C@@H](O)C[C@H]3OC[C@@]3(OC(C)=O)[C@@H]2[C@H](OC(=O)c2ccccc2)[C@]2(O)C[C@H](O)C(C)=C1C2(C)C,active
3,COc1ccc(OC(=O)N(C)C[C@H]2OCc3ccccc3-c3c(n(C)c4ccccc34)C(=O)N([C@@H](C)CO)C[C@@H]2C)cc1,inactive
4,CC[C@@]1(O)C[C@H](O[C@H]2C[C@H](N(C)C)[C@H](O)[C@H](C)O2)c2c(cc3c(c2O)C(=O)c2c(O)ccc(O)c2C3=O)[C@H]1C(=O)OC,active
5,Cl.c1ccc2c(c1)OCC(C1=NCCN1)O2 (stereo not drawn),active
6,CC(C)c1cc2c(c(O)c1O)C1(C(=O)O)CCCC(C)(C)C1CC2 (stereo not drawn),inactive
7,CCCCOC(=O)C1=CC(=O)CC(C)(C)O1,active
8,CN(C)[C@@H](CN)c1cccc(C(F)(F)F)c1,inactive
9,C=CCN=C=S,active
10,CO[C@@H]1C=C[C@@H]2[C@H]1N2CCO (stereo partly drawn),inactive
11,Cc1cc(O[C@@H]2O[C@H](CO)[C@@H](O)[C@H](O)[C@H]2O)c2c3c(c(=O)oc2c1)CCC3,inactive
12,CN(C)C(=O)[C@@]1(Cc2ccccc2N=[N+]=[N-])N=C(c2ccc(OCCCO)cc2)O[C@H]1c1ccccc1N=[N+]=[N-],inactive
13,CCOC(OCC)P(=O)(O)CCCN,inactive
14,CN(C)[C@@H]1C(=O)[C@@H](C(N)=O)C(=O)[C@@]2(O)C(=O)[C@H]3C(=O)c4c(O)ccc(Cl)c4[C@@](C)(O)[C@H]3C[C@@H]12,inactive
15,CC(=O)N[C@H]1C(=O)NC(=S)N(c2ccccc2)C1=O,inactive
16,CN1C(=O)NC(=O)/C(=C\c2ccc(O)cc2)C1=O,inactive
17,CN1C[C@@H]2CNC[C@@H]2C1=O,inactive

row,Compound,cytotoxicity call
1,O=[N+]([O-])c1ccc2c3c(cccc13)CC2,inactive
2,N#Cc1nn(-c2c(Cl)cc(C(F)(F)F)cc2Cl)c(N)c1S(=O)C(F)(F)F (stereo not drawn),active
3,CCCCC[C@H]1C(=O)O[C@H](C)[C@H](NC(=O)c2cccc(NC=O)c2O)C(=O)O[C@@H](C)[C@@H]1OC(=O)CC(C)C,active
4,c1cc2c(c(N3CCNCC3)c1)OCCO2,inactive
5,Nc1nc(N)nc(NC2CC2)n1,inactive
6,CCC(CO)NC(=O)C1C=C2c3cccc4c3c(cn4C)CC2N(C)C1.O=C(O)C=CC(=O)O (stereo not drawn),inactive
7,O=C(NCc1ccccc1)[C@H]1C[C@H]2CNC[C@H]1O2,inactive
8,Cc1o[nH]c(=O)c1C[C@H](N)C(=O)O,inactive
9,COCCCNC(=O)C1[C@@H]2CC[C@H]1CNC2 (stereo partly drawn),inactive
10,CN1[C@@H]2CC[C@@H]1CC(N)C2 (stereo partly drawn),inactive
11,COCCCNC(=O)[C@@]1(Cc2ccccc2N=[N+]=[N-])N=C(c2ccc(OCCCO)cc2)O[C@H]1c1ccccc1N=[N+]=[N-],inactive
12,N=C(N)/N=C(\N)Nc1ccc(Cl)cc1,inactive
13,CC(=O)N[C@H]1CCSC1=O,inactive
14,CC(C)NC(=O)C1=NO[C@]2(CCNC2)C1,inactive
15,CC[C@H]1/C=C/C=C/C[C@@H](C)[C@H](O)[C@@](C)(O)C(=O)[C@@H](C)[C@H](O)[C@@H](C)C(=O)[C@@H](C)[C@H](O)[C@@H](C)/C=C/C(=O)O[C@@H]2[C@H](C)[C@H](CC1)O[C@]1(CC[C@H](C)[C@H](C[C@@H](C)O)O1)[C@H]2C,inactive
16,Cc1cc(C(=O)N2CC[C@H]3[C@@H]2CCN3C)no1,inactive
